Experimental data published in PubChem BioAssay AID1159580 (chemical genetic matrix, 2015).
Where “and” joins values, the source holds several entries; their conditions need not be identical. Identical values can stand only once. In all, about 5,500 compounds went through this assay and about 2,000 (36%) were called active. Another 18% or so got no clear call; they are omitted. Rule as the data show it: active = normalized growth mostly below about 0.91 (no sharp cut-off); inconclusive = no clear call, values can overlap the other calls; inactive = mostly above about 0.92. Some of the results follow.

Experiment: chemical genetic growth profiling, strain panel (AID 1159580);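 also: tested at 20 µM; growth read once vehicle control cultures reached saturation at 30 °C; 1 = growth at the plate median or of vehicle wells; lower values mean less growth of the strain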
Details: S. cerevisiae deletion strains, growth OD

Measured: normalized growth

CO[C@@]1(NC(=O)Cc2cccs2)C(=O)N2C(C(=O)O)=C(COC(N)=O)CS[C@@H]21
inactive: locus YAL013W, strain DEP1, active compounds read low 1 | locus YAL021C, strain ccr4, active compounds read low 0.939 | locus YAL026C, strain drs2, active compounds read low 0.969 | locus YAL030W, strain snc1, active compounds read low 0.982 | locus YBL061C, strain skt5, active compounds read low 0.97 | locus YBR009C, strain hhf1, active compounds read low 1.02 | locus YBR021W, strain FUR4, active compounds read low 1.01 | locus YBR023C, strain chs3, active compounds read low 0.971 | locus YBR171W, strain sec66, active compounds read low 0.968 | locus YBR229C, strain ROT2, active compounds read low 1.01 | locus YBR231C, strain swc5, active compounds read low 1.03 | locus YBR279W, strain paf1, active compounds read low 0.972 | locus YCL011C, strain gbp2, active compounds read low 0.976 | locus YCL016C, strain dcc1, active compounds read low 0.955 | locus YCL029C, strain bik1, active compounds read low 0.995 | locus YCL069W, strain vba3, active compounds read low 0.989 | locus YCR088W, strain abp1, active compounds read low 0.975 | locus YDL005C, strain med2, active compounds read low 0.981 | locus YDL035C, strain GPR1, active compounds read low 1.01 | locus YDL040C, strain nat1, active compounds read low 0.981 | locus YDL074C, strain BRE1, active compounds read low 1.02 | locus YDL101C, strain DUN1, active compounds read low 1.01 | locus YDL134C, strain PPH21, active compounds read low 1 | locus YDL185W, strain tfp1, active compounds read low 0.994 | locus YDL192W, strain arf1, active compounds read low 1 | locus YDR001C, strain nth1, active compounds read low 0.971 | locus YDR069C, strain doa4, active compounds read low 0.963 | locus YDR101C, strain arx1, active compounds read low 0.984 | locus YDR137W, strain rgp1, active compounds read low 0.94 | locus YDR150W, strain NUM1, active compounds read low 1.01 | locus YDR159W, strain sac3, active compounds read low 0.943 | locus YDR162C, strain NBP2, active compounds read low 1 | locus YDR195W, strain ref2 0.98 | locus YDR297W, strain sur2, active compounds read low 0.998 | locus YDR318W, strain mcm21, active compounds read low 0.992 | locus YDR334W, strain swr1, active compounds read low 0.97 | locus YDR335W, strain msn5, active compounds read low 0.955 | locus YDR388W, active compounds read low 0.99 | locus YDR392W, strain spt3, active compounds read low 0.838 | locus YDR502C, strain sam2, active compounds read low 0.991 | locus YEL003W, strain gim4, active compounds read low 0.983 | locus YEL037C, strain rad23, active compounds read low 0.97 | locus YEL061C, strain CIN8 (second series), active compounds read low 0.976 | locus YEL061C, strain CIN8, active compounds read low 1.01 | locus YER015W, strain faa2, active compounds read low 0.99 | locus YER016W, strain bim1, active compounds read low 0.949 | locus YER110C, active compounds read low 0.997 | locus YER111C, strain swi4, active compounds read low 0.96 | locus YER155C, strain BEM2 (second series), active compounds read low 0.977 | locus YER155C, strain BEM2, active compounds read low 1 | locus YER167W, strain BCK2, active compounds read low 1 | locus YFR010W, strain ubp6, active compounds read low 1.01 | locus YGL078C, strain dbp3, active compounds read low 0.986 | locus YGL086W, strain mad1, active compounds read low 0.987 | locus YGL167C, strain pmr1, active compounds read low 0.978 | locus YGL173C, strain kem1, active compounds read low 0.987 | locus YGL227W, strain vid30, active compounds read low 0.98 | locus YGL240W, strain doc1, active compounds read low 1 | locus YGL248W, strain PDE1, active compounds read low 1.01 | locus YGL253W, strain hxk2, active compounds read low 0.978 | locus YGR078C, strain PAC10, active compounds read low 1.01 | locus YGR135W, strain pre9, active compounds read low 0.989 | locus YGR252W, strain gcn5, active compounds read low 0.982 | locus YHR013C, strain ard1, active compounds read low 0.935 | locus YHR027C, strain rpn1, active compounds read low 1.01 | locus YHR030C, strain SLT2, active compounds read low 1.01 and 1.08 | locus YHR079C, strain IRE1 (second series), active compounds read low 0.995 | locus YHR079C, strain IRE1, active compounds read low 1.08 | locus YHR094C, strain hxt1, active compounds read low 0.984 | locus YHR129C, strain ARP1, active compounds read low 1 | locus YHR142W, strain chs7, active compounds read low 0.936 | locus YHR200W, strain rpn10, active compounds read low 0.994 | locus YIL066C, strain RNR3, active compounds read low 1.01 | locus YIL073C, strain SPO22, active compounds read low 1.01 | locus YIL125W, strain kgd1, active compounds read low 0.995 | locus YIR030C, strain dcg1, active compounds read low 0.996 | locus YJL092W, strain hpr5, active compounds read low 0.989 | locus YJL095W, strain BCK1 (second series), active compounds read low 0.967 | locus YJL095W, strain BCK1, active compounds read low 1.01 and 1.06 | locus YJL115W, strain asf1, active compounds read low 0.969 | locus YJL129C, strain trk1, active compounds read low 0.914 | locus YJL134W, strain LCB3, active compounds read low 1.01 | locus YJL154C, strain vps35, active compounds read low 0.973 | locus YJL164C, strain tpk1, active compounds read low 0.98 | locus YJL166W, strain qcr8, active compounds read low 0.987 | locus YJL168C, strain set2, active compounds read low 0.992 | locus YJL187C, strain SWE1 (second series), active compounds read low 1.01 | locus YJR043C, strain POL32, active compounds read low 0.986
